Compounds without any hit were thinned out: in the full panel of roughly 83,000, 20% have a hit.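 Plates (96-well) were seeded with cells, treated with compound at one concentration, and incubated for 48 hours before percent growth was determined.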 Unmarked numbers belong to inactive results. Activity calls are given as the source filed them. How the source made its calls: active means growth percent below 10; inactive means the rest.
What follows are compounds tested on MDA-MB-468 breast (assay: NCI-60 one-dose screen, 48 h (100 = growth as untreated, 0 = no growth, -100 = all killed)). Conditions: 10 µM unless noted.

Compound | growth
CCCCSCC(=O)c1ccccc1 | 113%
CCCCCCNc1cc(C)nc2ccc(OC)cc12 | -10.9% (active)
Cc1ccc(C)n1-c1ccccc1-n1c(C)ccc1C | 104%
CNc1ccccc1C(=O)N/N=C/C=C/c1ccccc1 | 19.8%
COc1ccc(-c2cc(-c3ccc(OC)c(OC)c3)nc(SCCCCCC(=O)NO)n2)cc1 | 54.8%
Oc1ccccc1/C=N/NC(=S)NC1CC2C=CC1C2 (stereo not drawn) | 73.1%
COc1cc2c3c(c1O)-c1ccccc1[C@@H]1OC(=O)N(CC2)[C@H]31 | 90%
O=C1NC(=O)C(Cc2ccc(OCc3ccc(-c4ccc(Cl)cc4Cl)cc3)cc2)S1 (stereo not drawn) | 14.3%

Source: PubChem BioAssay (NCI)
